# This excerpt belongs to a sample that is enriched for the strongest signals.
# B1: Clec18A (Homo sapiens) (protein)
# chain: PFHTCDLRIDGDCFMVSSEADTYYRARMKCQRKGGVLAQIKRQKVQDILAFYLGRLETTNEVIDSDFETRNFWIGLTYKTAKDSFRWATGEHQAFTSFAFGQPDNHGFGNCVELQASAAFNWNDQRCKTRNRYICQ
# Experiments:
# Test in all cases: glycan array binding signal (z-score within array); higher = stronger binding
# Conditions in all cases: glycan notation: IUPAC condensed, linker removed
# [1] = molecular target: Gal(b1-4)GlcNAc(b1-3)[Gal(b1-4)GlcNAc(b1-6)]Gal(b1-4)GlcNAc
# Method in brief: (§1)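 The binding signal is a Z-score computed within each array. Data were drawn from 3228 arrays in the Consortium for Functional Glycomics database, restricted to those with a known protein sequence. Scores were averaged over arrays of the same protein sequence at different concentrations or buffers, and over linkers, and negative values can be taken as non-binding.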
# Gal(b1-4)GlcNAc6P = molecular target: Gal(b1-4)GlcNAc6P
# Method in brief: as §1
# Gal(b1-6)Gal = molecular target: Gal(b1-6)Gal
# Method in brief: as §1
# Gal6S(b1-3)GlcNAc = molecular target: Gal6S(b1-3)GlcNAc
# Method in brief: as §1
# Gal6S(b1-3)GlcNAc6S = molecular target: Gal6S(b1-3)GlcNAc6S
# Method in brief: as §1
# Glc(a1-6)Glc(a1-6)Glc = molecular target: Glc(a1-6)Glc(a1-6)Glc
# Method in brief: as §1
# GlcA(b1-6)Gal = molecular target: GlcA(b1-6)Gal
# Method in brief: as §1
# [2] = molecular target: GlcA3S(b1-3)Gal(b1-4)GlcNAc(b1-2)Man
# Method in brief: as §1
# [3] = molecular target: GlcNAc(b1-2)Man(a1-3)[GlcNAc(b1-2)Man(a1-6)]Man(b1-4)GlcNAc(b1-4)[Fuc(a1-6)]GlcNAc
# Method in brief: as §1
# [4] = molecular target: GlcNAc(b1-2)[GlcNAc(b1-4)]Man(a1-3)[GlcNAc(b1-2)Man(a1-6)]Man(b1-4)GlcNAc(b1-4)GlcNAc
# Method in brief: as §1
# [5] = molecular target: GlcNAc(b1-3)[GlcNAc(b1-6)]Gal(b1-4)GlcNAc
# Method in brief: as §1
# [6] = molecular target: GlcNAc(b1-3)[GlcNAc(b1-6)]GalNAc
# Method in brief: as §1
# GlcNAc(b1-6)GalNAc = molecular target: GlcNAc(b1-6)GalNAc
# Method in brief: as §1
# [7] = molecular target: Neu5Ac(a2-3)Gal(b1-3)GalNAc(b1-3)Gal(a1-4)Gal(b1-4)Glc
# Method in brief: as §1
# [8] = molecular target: Neu5Ac(a2-3)Gal(b1-3)GlcNAc(b1-2)Man
# Method in brief: as §1
# [9] = molecular target: Neu5Ac(a2-3)Gal(b1-4)GlcNAc(b1-2)Man(a1-3)[Neu5Ac(a2-6)Gal(b1-4)GlcNAc(b1-2)Man(a1-6)]Man(b1-4)GlcNAc(b1-4)GlcNAc
# Method in brief: as §1
# [10] = molecular target: Neu5Ac(a2-3)Gal(b1-4)GlcNAc(b1-2)[Neu5Ac(a2-3)Gal(b1-4)GlcNAc(b1-4)]Man(a1-3)[GlcNAc(b1-4)][Neu5Ac(a2-3)Gal(b1-4)GlcNAc(b1-2)[Neu5Ac(a2-3)Gal(b1-4)GlcNAc(b1-6)]Man(a1-6)]Man(b1-4)GlcNAc(b1-4)GlcNAc
# Method in brief: as §1
# [11] = molecular target: Neu5Ac(a2-3)Gal(b1-4)GlcNAc(b1-2)[Neu5Ac(a2-3)Gal(b1-4)GlcNAc(b1-4)]Man(a1-3)[GlcNAc(b1-4)][Neu5Ac(a2-3)Gal(b1-4)GlcNAc(b1-4)Man(a1-6)]Man(b1-4)GlcNAc(b1-4)GlcNAc
# Method in brief: as §1
# [12] = molecular target: Neu5Ac(a2-3)Gal(b1-4)GlcNAc(b1-3)Gal(b1-4)[Fuc(a1-3)]GlcNAc
# Method in brief: as §1
# [13] = molecular target: Neu5Ac(a2-6)Gal(b1-4)GlcNAc(b1-3)Gal(b1-3)GlcNAc
# Method in brief: as §1
# [14] = molecular target: Neu5Ac(a2-6)Gal(b1-4)GlcNAc(b1-3)Gal(b1-4)GlcNAc(b1-2)Man(a1-3)[Neu5Ac(a2-6)Gal(b1-4)GlcNAc(b1-3)Gal(b1-4)GlcNAc(b1-2)Man(a1-6)]GalNAc
# Method in brief: as §1
# [15] = molecular target: Neu5Ac(a2-6)Gal(b1-4)GlcNAc(b1-3)Gal(b1-4)GlcNAc(b1-6)[Gal(b1-3)]GalNAc
# Method in brief: as §1
# [16] = molecular target: Neu5Ac(a2-6)Gal(b1-4)GlcNAc(b1-3)[Neu5Ac(a2-6)Gal(b1-4)GlcNAc(b1-6)]GalNAc
# Method in brief: as §1
# [17] = molecular target: Neu5Ac(a2-6)Gal(b1-4)GlcNAc(b1-6)[Gal(b1-3)]GalNAc
# Method in brief: as §1
# [18] = molecular target: Neu5Ac(a2-8)Neu5Ac(a2-3)[GalNAc(b1-4)]Gal(b1-4)Glc
# Method in brief: as §1
# [19] = molecular target: Neu5Ac(b2-6)Gal(b1-4)GlcNAc
# Method in brief: as §1
binder,measurement,setting,value
B1,glycan array binding signal (z-score),[1],0.596
same,glycan array binding signal (z-score),Gal(b1-4)GlcNAc6P,0.093
same,glycan array binding signal (z-score),Gal(b1-6)Gal,3
same,glycan array binding signal (z-score),Gal6S(b1-3)GlcNAc,3.79
same,glycan array binding signal (z-score),Gal6S(b1-3)GlcNAc6S,-0.347
same,glycan array binding signal (z-score),Glc(a1-6)Glc(a1-6)Glc,-0.771
same,glycan array binding signal (z-score),GlcA(b1-6)Gal,8.1
same,glycan array binding signal (z-score),[2],-0.619
same,glycan array binding signal (z-score),[3],-0.289
same,glycan array binding signal (z-score),[4],-0.935
same,glycan array binding signal (z-score),[5],-0.673
same,glycan array binding signal (z-score),[6],-0.327
same,glycan array binding signal (z-score),GlcNAc(b1-6)GalNAc,0.314
same,glycan array binding signal (z-score),[7],2.87
same,glycan array binding signal (z-score),[8],1.04
same,glycan array binding signal (z-score),[9],-0.398
same,glycan array binding signal (z-score),[10],-0.652
same,glycan array binding signal (z-score),[11],-0.566
same,glycan array binding signal (z-score),[12],-0.342
same,glycan array binding signal (z-score),[13],-0.391
same,glycan array binding signal (z-score),[14],-0.045
same,glycan array binding signal (z-score),[15],0.884
same,glycan array binding signal (z-score),[16],3.01
same,glycan array binding signal (z-score),[17],1.17
same,glycan array binding signal (z-score),[18],4.6
same,glycan array binding signal (z-score),[19],0.965

# From the supplement of paper PMC8728848
